# Measured values from the supplement of paper PMC10681739.
# Over roughly 4,100 sequences, “arbitrary fluorescence units” has its median near 780; the highest 2% begin near 22,000. The list comes from a sample in which the highest values are over-represented; it also holds similar and randomly drawn sequences.
# Molecular target: T1, ETS1 (UniProt P14921)
# T1 sequence: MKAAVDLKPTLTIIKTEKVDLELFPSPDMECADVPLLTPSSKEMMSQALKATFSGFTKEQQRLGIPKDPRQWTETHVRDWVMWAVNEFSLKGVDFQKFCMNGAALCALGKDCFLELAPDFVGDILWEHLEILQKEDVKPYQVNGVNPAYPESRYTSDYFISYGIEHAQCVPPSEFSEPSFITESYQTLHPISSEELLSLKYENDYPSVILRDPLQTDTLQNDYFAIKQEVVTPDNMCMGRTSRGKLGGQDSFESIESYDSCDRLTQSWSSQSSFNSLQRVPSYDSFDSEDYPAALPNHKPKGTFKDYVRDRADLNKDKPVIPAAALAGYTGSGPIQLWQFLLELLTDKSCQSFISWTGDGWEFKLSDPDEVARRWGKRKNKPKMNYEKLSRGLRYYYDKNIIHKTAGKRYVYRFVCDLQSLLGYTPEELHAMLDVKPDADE
# Assay: ETS1 binding intensity (PBM fluorescence), ETS1 alone (arbitrary fluorescence units); higher = stronger binding
# Conditions: ETS1 concentration 1 nM; RUNX1 concentration 0 nM
# In short: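 Full-length recombinant human ETS1 (1 nM, no RUNX1) was incubated, per standard PBM protocols, on double-stranded Agilent 4 × 180k arrays of 36-bp genomic probes whose RUNX1 partner site was mutated. Bound ETS1 was detected with anti-ETS1 antibody (Cell Signaling Technology 14069) and Alexa488-conjugated secondary antibody, then scanned on a GenePix 4400A. Binding level is spot fluorescence intensity, summarised over replicate spots (four printed per sequence) and not normalised.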
row,Sequence,ETS1 binding intensity
1,GGACCGGAAGTAGGTTTCTACCCGAGCGCATTTTAC,27600
2,CTGCTTGAGGGTGGAGGGGAGCTTCCGAAGGAGGCC,536
3,CCGAGCGCATTTTACGTGGTGCTGCATTTCCGGTAG,3930
4,GTGTCCTGTGCTCTCCTCTGCGCCACTTCCCTGCCT,623
5,CGGGCACGTCCTACGGCAGCAACGTCCGCCGCGCCG,540
6,GGATTTTGGGGTAGCGAACCCCGGGGCCGGAAGCAG,1080
7,GCTGCTTCCGGCCGCTGGTCGCAGGGCTGAGGGACT,26400
8,CTAGCCACCTCGGCCCCACCCTCTTCCGGCCTCAGC,1820
9,CGAGAACGGCGCCACTGAGGAACCGGAAACAAGCCA,3230
10,TGCTTCCGGCGGGCGCTTGCTCCCCGAGGTCGGCAA,24800
11,TTCGCTCCCTGAATCGCGTCGCTTCCTGAGCCGCGC,454
12,GGGTCCTTCCGGGTTTTGTGTCGAATCTACGGCGGC,7400
13,CTTGACTTAACTACAAGACAGGATGGGTTGATGAAG,426
14,GCGCACTTCCGGGCTGGTGAACGCGTTGACGTCACC,35400
15,CGACGTCACTTCCGCTGGTTCAAGCACCGTGAGACT,21400
16,CCCACCTCGGCCCACGCCGAGCGTGGCGGAACAGCT,385
17,TATCAGCTTCCGACGTGCCCCTCGGTATCTGGACTA,1600
18,CGGAGAGCTCGCGGCAATTCCGTTTCCCCGCCCTTT,404
19,CGGGACTTCCTGTCTTCCCTGTCGCGGAGCTCTGAA,27000
20,CTTATCAACTACCAAGAGACATTTCCCCTTTGTACT,558
21,TGGAGCTGTTACGGGGTCCGCGGGGAAGTCTTGGCA,364
22,GTGCAACTGCTGTAAAAATAGGAAGTGGGGGAGGAG,861
23,GCGGAGCTTGTAGGCCAGGAGGACTTCCGGGTGGGT,2220
24,TTCTCTGGGGACAATTAGGGTTTCTGGGTTTCCTGA,457
25,CACCCAAGGATATGCTTTTTTTTGGCAAGTCACATC,604

row,Sequence,ETS1 binding intensity
1,GGTCCAGGAAGACGTCAAGGGCTTGGATTTGTAAAC,437
2,CCTGGGGGGCCGGAAGCCCCGCTTCGGCCCCAGCCC,2820
3,CTCCAAGCCCAGAGAGCACCCCTTCCTGCCCGGACA,737
4,CCATTGGCGGGCGGCTTGAATGACGGAAGTGACGGC,872
5,CGGGAGCGGCCGAAGTGACGACTTCCGGGATGCTCC,7380
6,TATCATTTTTACGACAGAGGTACAGGAAATTGTTTC,733
7,CGCCTCATTTCCTGTGCAACTGCTGTAAAAATAGGA,22400
8,GTCTTACTTCCTGTCCCCGCCCACCTCGACTGTCTT,22700
9,GACTTCCTGTTGAAGATTGGCCTCTTCGGTAGCACA,44600
10,CCACCGTGCTGTAAACTGCACTTCCTCACTTAGCAC,870
11,AAGGTCGAGGTCTCGGCTTCCCCGGAACTTTTTGCT,295
12,AACACTATTTCCTTTCTTGCTGCTCACATTTTAACA,4990
13,CACCCTCACGGAAACAGCTGTGTGTAAGCACCTCCA,585
14,AGAAAACTACATTCAATTCTCTTTACACAGGATGTT,661
15,TTGGCCTGGGCTCTGGGCCACTTCCTGTGCTCTCCA,5490
16,AGCACCCCATTCTACACCTCCAGCTCATCCTGCGTC,389
17,CGCCCCGGCAGCCGCCCACGTCCGGGGGCCAGGCCT,802
18,CCCCTCACTTCCCTCAACCCTTCCCATAAACTGGGA,1620
19,TGTGTAATCCCCACGACAACCTAGGAAGTGGGAAAA,410
20,CTTGGGGTCCCCTCGGGTGGTGGCAGGATGTAGGTA,480
21,GCAGCTTCCGCGGCCCCCGCCCGGCCTGCAGCGCCA,2350
22,CGTACGCGCACTTCCGGTCTTTGTGACTTGCAGCTC,38700
23,GGCGGCTGTGAGCGCAAAACCCAAAACTTCCGATGG,452
24,CGTGTCCACGGGGACCGAAAGTGGCGTCCGGCGCAA,354
25,TTTCCACTTCCTGTTCTACTTGGGGCTACTGACTCA,25500

row,Sequence,ETS1 binding intensity
1,TTCACGCTCCGTAAGCTCGCTCCTTCCGGGACGCAG,643
2,TTTCTGACTTCCTGTGTGCTTCAGAAACCCCAATGA,25100
3,AGCGCTTCCTGGCTCCGGCCCCGCCCCTGCAGTCGG,6440
4,CACTTCCTGTCAAAGCCAGTTCCTTAGCCGCTTAGG,45000
5,GTGGGGCGGGCTTCCGGCGCTCCCACCGTGAGCCGA,8140
6,GGCCTACGGGAGGGCCCGCCTTGGCTGCTTCCGCAG,310
7,CTTTCTGTCGAGGTCAGGTTTCCTCTCCTTTATGAA,437
8,GCACCACCGGAAGTAGGGCTCAACCTCCGCTCATTT,24400
9,TAGGTTTGGGGTAGAAGCTGCAGGAACTTCCTGTCC,1710
10,CCTGCTGTGACTTCGGCTGTTTTCCTGGCCTGTGAG,387
11,TTTATCCTTATTTCCTGGCTTCGCCTACAAGCACAG,5090
12,GAAGAGACTCCCGCCACCTTGGCCGTTTCCCCTGAT,318
13,CACGGTCTTTGCCGCTCAGCTTCCCGGAGTCCGCGC,458
14,AGTTGCTAAGGAAATGACTGCCTGCAGCGCCTGGCC,610
15,TAGGTCACCTCCGCGACACAGCAACGGAAGTAGGGT,1110
16,GAACTTCCGGGACCACGTGACGTAGAACTACAACAA,32800
17,TCAGGAGCCACGGACGGGCGGGGCTTCCGGGAGCAA,1170
18,TGGGGCCTTGTTATCACAGCACTTCCTGTTTGCTTT,7990
19,GAGAACTTCCGGTGCGCTCCCCGGGACTGCAGTCCC,46000
20,CACGGAGCCACTTCCGGCGGCTGTGAGCGCAAAACC,35500
21,CGGAGCCCAACGACCGGCACTTCCGGGGGGCGGGTG,5010
22,CTCTGCTTCCTGTCTTTGAATGCCTCTGTGATTTTC,13400
23,AATGAGCCCCAGAACCCTTTTCCTTCCGGCCTGTGC,1520
24,CGGGAATCCACGGAATTTACTGCCGGAAGTTCGGCG,2700
25,ACTCACTTCCGTTTAGCTTATCAACTACCAAGAGAC,35500

row,Sequence,ETS1 binding intensity
1,TGGCCTCTTCGGCCCTGGCCTTGACTTCCTTTCCTC,362
2,CCTGACTTCCTCCTCCCCCTCCCGCCCCAATTCCGC,4620
3,AGCTTTTCTGAGAGCGCGGGCAGGATGTGACCTCCC,675
4,CTTAGCGGAAGAGGCGTGACCCAGGCGTACCCCAGG,1380
5,CGGGACAGCGACGGGCCAGGTGACCGGAAGAGGCCG,1770
6,CTTTTTGGTCTGCCAGGCACGGATTTCCGCCCACTC,1270
7,AGCTTCCTGTTTGGCCTTGCTGATGTCACCCCATTA,27600
8,GAGGGCTGCTTCCTGCTCTGTGGAGGCCGCTGAGGG,6710
9,AGGGGCAGAGCACAGCACCACCGGAAGTAGGGCTCA,9450
10,GCGGGGCGTGTCCACGCACTTCCGGTTTTCTCGAAA,28700
11,GAAGTCACATCCTGTCTGTTGGGGCAGGGCACAGAG,23500
12,GCAGGACTTCCTGTGTTGTGCTAACCCCAAATTACA,22100
13,CTGTCTGCTTCCCGTGGCCAGCCCTGATCGCGGCCC,953
14,GTCCCCTCGGTGTCACAGCAATATCCGTTCTTTGAT,1190
15,GGTGACGTCAACGCGTTCACCAGCCCGGAAGTGCGC,1230
16,AGACCCTGTTGTCACATGGCAGGAAGTCTGCAGGTT,1060
17,GAAGGGAGGAAGCCTGAGAACTGTTGTCTCCTGAAG,424
18,CTGCCCATCGCTGTTAACTTTTCCGCCTCCTTAAAG,492
19,GCCGCTGGGTAGGCGGAAGTAGCCGCTGGCATGGCA,2800
20,CTCCTGGGCTTGTAGTTAGAACATCCTGCAGCAAAG,1130
21,TGACATTTCCGGCCCCACCTCGGCCTGCAGCGCCGC,40200
22,ACAAAAAAATCACACACCCAACGGAAACCATAGAGA,669
23,AAAGCATTTCCTGCCTTGACTTAACTACAAGACAGG,25700
24,ATGGAAAGGAAGTCGGTGGGAATCCGCCTCAGCGGT,1590
25,TCTCCCTGCCCGCGAGTCAAAGCCACTTCCTTTTCC,917

row,Sequence,ETS1 binding intensity
1,CTGAAACAGGAAACAGACAAAGTCACAAGGTTCGCA,5430
2,TACAGCTTCCTTCACCCCACTTGGGGCCTGGGTTAC,1140
3,ACCAAGTTTCGGGCAGGATCTTCCTGTAGTTTGCCT,566
4,CCGCCCACTTCCGTGTGGCCGCCGATTGGTCTTGCC,7350
5,AAGCTTCCTGGCCCTTTAAAAATGGAGGTTCCGCAC,4840
6,CTGTCGTGACCCGGCAGGAGTAGCGTCGGAAGCAAT,403
7,CACCTGACTACAAGGCACACGAACATCCTTATCACA,655
8,TGTCATCCCGGAAACTGATAACAAGACCTCGAGTCA,4740
9,GTCCTCTTCCTGTCCCCCAGGTGGGCATGTGATTTG,6800
10,TCCTGGCTGCCCCCAAGGCCAGGAAGAGCGAAAACA,434
11,GGACGCTTCCGGTGGAAGGGAGCTGTTACGGGGCTT,32900
12,GGGGCGATTACAGAACGGGTAACTCAGGATGATTCA,541
13,GCACTTCCGGAGCCGGGCGTCTACAGGCCGAGGCCA,28500
14,AAACCAGAGGAAGTGGATTCCAACTACAAACCTCAC,1830
15,CCCACTTCCTGTCCCTGCATGCTCTGGGGCAGGCAG,31100
16,CATCTGTTGTCTCCTTGAAGTCACATCCCACAGGAG,438
17,GGCTCTGCCGTCCGCTGACAGGAAGACGCTGACGAC,973
18,TTCTGCTACATCCTGCCCACTCCCTGTGACTTCCAC,9350
19,TGCGCTCGATTGTGAGCGGGGGCGGAAAGAGGCGCC,471
20,CCTTTGGGGTAGCAGTGGCCCCGCGCGGAGGAAGTT,303
21,ACCTTCGCCGCTGTCCCCAGCCTCTTCCTGTCCCGG,1130
22,TGGCGGGAGAACTTCCCCCTGTGCGCTCGCGACGTG,775
23,GTAGGGCCGGACGGCAGGCTCCGGGATAGCGCCACG,416
